Results filed as inconclusive are left out. The source made the active and inactive calls. Unless noted, calls follow the shape of the dose curve; as a rule, active = well fitted curve in the direction sought with a large enough effect; inconclusive = small, poorly fitted or top-dose-only effect, or another doubt; inactive = no such curve, though single readings can be large; an effect the other way counts as inactive or inconclusive.
Key:
[1] = qHTS assay for measurement of the activity of small molecule inhibitors on Zika virus induced Caspase-3 activity in human iPSC derived neural progenitor cells (hNPCs) (AID 1224857); also: % of control where 0% means no effect; nearly all actives have a fitted effect of over 65% in size
In short: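 Zika virus (2 FFU/cell) infection of human iPSC-derived NPCs, 6 h, following 1 h compound preincubation. Read-out: Caspase-Glo 3/7 luminescence.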

[2] = qHTS assay for measurement of the activity of small molecule inhibitors on Zika virus induced Caspase-3 activity in human astrocytoma cells (AID 1224859);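 also: plate controls were ZIKV-infected untreated cells for no effect and uninfected cells for full effect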
In short: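 Caspase activation in ZIKV-infected SNB-19 cells (2 FFU/cell, 6 h) measured by Caspase-Glo 3/7 luminescence after 30 min RT; compound pre-incubated 1 h; normalised to uninfected and infected controls.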

[3] = qHTS assay to identify small molecule inhibitors of chordoma cells - UCH-1 (AID 1259355); also: % is scaled to controls: 0 for no effect and ±100 for the full control effect; nearly all actives have a fitted effect of over 55% in size
In short: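 Luminescent ATP read-out (CellTiter-Glo, 30min at room temperature) measured viability of UCH-1 cells exposed for 48hr to test drugs at 15 concentrations, co-dosed with a five-agent combination of auranofin, camptothecin, doxorubicin, rubitecan and topotecan.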

[4] = qHTS assay to identify small molecule inhibitors of chordoma cells - UCH-2 (AID 1259356); also: series mostly up to about 46 µM; % is scaled to controls: 0 for no effect and ±100 for the full control effect
[5] = P-glycoprotein substrates identified in KB-8-5-11 adenocarcinoma cell line, qHTS therapeutic library screen (AID 1346987); also: nearly all actives have a fitted effect of over 65% in size; also: potency is read from the fitted curve at half-maximal effect
In short: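 P-gp-mediated resistance screen: KB-8-5-11 cells treated 72 h with compounds in dose-response. CellTiter-Glo viability.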

[6] = Natriuretic polypeptide receptor (hNpr1) antagonism - Pilot counterscreen GloSensor control cell line (AID 1347045; calls by dose curve; also: series mostly up to about 38 µM; % is scaled to controls: 0 for no effect and ±100 for the full control effect)
In short: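 This counterscreen uses HEK293 cells expressing the GIP/pGS-40F cGMP biosensor. Compound-treated cells are challenged with 50 uM sodium nitroprusside, and the luciferase signal is compared before and after stimulation.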

[7] = biological target: T1, Tyrosine-protein phosphatase non-receptor type substrate 1 (Homo sapiens) + Leukocyte surface antigen CD47 (Homo sapiens) (UniProt P78324+Q08722); test: CD47-SIRPalpha protein protein interaction - LANCE assay qHTS validation (AID 1347057; active = well fitted curve in the direction sought with a large enough effect in the signal ratio, with a control signal flat, not every such curve was filed as active; the % refers to the signal ratio; also: series mostly up to about 38 µM; 0% is about no effect)
In short: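 First, His-tagged CD47 and Eu-labelled anti-His antibody met the compound for 30 min; next, site-specifically biotinylated SIRPalpha was added for 30 min; finally streptavidin-APC was added before reading the TR-FRET ratio.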

[8] = NS1 protein of Zika virus - qHTS assay to identify small molecule inhibitors in human HEK 293 cells (AID 1347053);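 also: series mostly up to about 46 µM; plate controls were infected untreated cells for no effect and uninfected cells for full effect; nearly all actives have a fitted effect of over 55% in size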
In short: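 Following 20 h seeding, HEK 293 cells took compound, then 1 h later ZIKV MR766 (MOI = 0.5). Incubation ran 24 h at 37 C before TR-FRET detection of NS1; a drop in signal indicates inhibition.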

[9] = biological target: Atrial natriuretic peptide receptor 1 (Homo sapiens) (UniProt P16066); test: Natriuretic polypeptide receptor (hNpr1) antagonism - Pilot screen (AID 1347049; calls by dose curve;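 also: agonist-evoked cGMP luminescence read 20 min after hNppA addition; series mostly up to about 58 µM; % is scaled to controls: 0 for no effect and ±100 for the full control effect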)
In short: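 HEK293 cells co-expressing hNpr1 and the GloSensor pGS-40F cGMP luciferase sensor were preloaded with 2% GloSensor reagent for 2 h. Compounds were added for 30 min at room temperature, then cells were stimulated with 0.1 nM hNppA for 20 min before luminescence readout.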

[10] = biological target: T1, Tyrosine-protein phosphatase non-receptor type substrate 1 (Homo sapiens) + Leukocyte surface antigen CD47 (Homo sapiens); test: CD47-SIRPalpha protein protein interaction - HTRF assay qHTS validation (AID 1347058; active = well fitted curve in the direction sought with a large enough effect in the signal ratio, not every such curve was filed as active; the % refers to the signal ratio;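 also: recombinant soluble extracellular CD47 with His tag and biotinylated SIRPalpha domains; series mostly up to about 38 µM; 0% is about no effect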)
In short: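 TR-FRET read (Ch1/Ch2 ratio) of soluble extracellular CD47 and Avi-biotinylated SIRPalpha domains in PBS pH 7.4 with 0.05% IGEPAL; 7-point compound titration. Sequential 30 min room-temperature steps; non-biotinylated SIRPalpha as control inhibitor.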

[11] = biological target: Atrial natriuretic peptide receptor 2 (Homo sapiens) (UniProt P20594); test: Natriuretic polypeptide receptor (hNpr2) antagonism - Pilot subtype selectivity assay (AID 1347050; calls by dose curve; also: % is scaled to controls: 0 for no effect and ±100 for the full control effect)
In short: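 cGMP-sensor HEK293/hNpr2 cells; 2% GloSensor reagent 2 h RT; compounds 30 min; baseline luminescence read; 1 nM hNppC agonist 20 min RT; final luminescence read by CCD camera. Antagonism = reduced post-agonist signal.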

Chain of Atrial natriuretic peptide receptor 1 (Homo sapiens) (P16066 whole entry, looked up): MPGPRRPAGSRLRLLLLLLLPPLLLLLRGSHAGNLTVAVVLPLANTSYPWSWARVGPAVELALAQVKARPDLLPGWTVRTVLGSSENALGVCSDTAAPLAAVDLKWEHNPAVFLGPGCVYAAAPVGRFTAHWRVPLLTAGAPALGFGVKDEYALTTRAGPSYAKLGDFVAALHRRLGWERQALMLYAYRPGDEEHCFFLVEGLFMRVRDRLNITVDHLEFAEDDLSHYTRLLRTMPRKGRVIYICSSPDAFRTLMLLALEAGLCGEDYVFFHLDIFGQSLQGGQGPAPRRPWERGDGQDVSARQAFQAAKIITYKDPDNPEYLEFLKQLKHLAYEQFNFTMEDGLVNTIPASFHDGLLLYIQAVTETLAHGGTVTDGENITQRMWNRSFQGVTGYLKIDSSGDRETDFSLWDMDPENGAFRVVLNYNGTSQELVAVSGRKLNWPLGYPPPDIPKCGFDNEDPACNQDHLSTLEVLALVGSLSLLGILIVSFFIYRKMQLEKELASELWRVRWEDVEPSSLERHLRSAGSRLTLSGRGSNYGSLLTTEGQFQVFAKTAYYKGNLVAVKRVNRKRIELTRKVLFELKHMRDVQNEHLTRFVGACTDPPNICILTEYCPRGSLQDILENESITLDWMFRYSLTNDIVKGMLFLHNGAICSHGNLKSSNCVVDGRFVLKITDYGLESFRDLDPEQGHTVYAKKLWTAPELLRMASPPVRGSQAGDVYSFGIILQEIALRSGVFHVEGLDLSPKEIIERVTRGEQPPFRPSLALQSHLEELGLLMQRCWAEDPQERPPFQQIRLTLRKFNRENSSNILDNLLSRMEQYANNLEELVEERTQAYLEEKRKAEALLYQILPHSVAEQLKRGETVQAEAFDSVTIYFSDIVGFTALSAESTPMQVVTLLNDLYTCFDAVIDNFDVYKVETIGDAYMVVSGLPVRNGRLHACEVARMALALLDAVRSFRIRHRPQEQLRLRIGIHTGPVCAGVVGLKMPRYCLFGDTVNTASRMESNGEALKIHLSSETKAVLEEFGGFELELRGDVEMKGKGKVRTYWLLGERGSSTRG
T1 sequence (P78324 whole entry, looked up): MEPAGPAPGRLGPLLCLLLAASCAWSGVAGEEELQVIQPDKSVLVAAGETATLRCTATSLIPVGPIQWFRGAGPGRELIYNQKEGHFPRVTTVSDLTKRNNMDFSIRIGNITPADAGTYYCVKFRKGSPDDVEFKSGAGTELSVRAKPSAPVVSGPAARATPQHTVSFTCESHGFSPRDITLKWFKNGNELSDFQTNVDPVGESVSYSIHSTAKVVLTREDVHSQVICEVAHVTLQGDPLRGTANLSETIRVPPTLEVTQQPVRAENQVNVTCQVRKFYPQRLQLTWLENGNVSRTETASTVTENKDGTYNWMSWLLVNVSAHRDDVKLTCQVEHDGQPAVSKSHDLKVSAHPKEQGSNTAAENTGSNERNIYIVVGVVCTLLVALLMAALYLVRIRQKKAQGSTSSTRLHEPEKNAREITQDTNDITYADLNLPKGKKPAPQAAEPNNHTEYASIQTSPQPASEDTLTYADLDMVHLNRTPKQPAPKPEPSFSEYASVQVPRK
T1 sequence (Q08722 whole entry, looked up): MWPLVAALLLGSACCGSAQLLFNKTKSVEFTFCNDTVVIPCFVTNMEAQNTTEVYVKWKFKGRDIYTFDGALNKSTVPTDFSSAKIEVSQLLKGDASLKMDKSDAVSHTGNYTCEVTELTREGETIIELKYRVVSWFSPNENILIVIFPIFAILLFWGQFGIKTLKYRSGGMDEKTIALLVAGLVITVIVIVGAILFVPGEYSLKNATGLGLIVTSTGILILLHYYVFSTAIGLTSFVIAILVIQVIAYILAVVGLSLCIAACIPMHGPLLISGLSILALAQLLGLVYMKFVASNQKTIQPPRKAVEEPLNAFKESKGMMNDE
Chain of Atrial natriuretic peptide receptor 2 (Homo sapiens) (P20594 whole entry, looked up): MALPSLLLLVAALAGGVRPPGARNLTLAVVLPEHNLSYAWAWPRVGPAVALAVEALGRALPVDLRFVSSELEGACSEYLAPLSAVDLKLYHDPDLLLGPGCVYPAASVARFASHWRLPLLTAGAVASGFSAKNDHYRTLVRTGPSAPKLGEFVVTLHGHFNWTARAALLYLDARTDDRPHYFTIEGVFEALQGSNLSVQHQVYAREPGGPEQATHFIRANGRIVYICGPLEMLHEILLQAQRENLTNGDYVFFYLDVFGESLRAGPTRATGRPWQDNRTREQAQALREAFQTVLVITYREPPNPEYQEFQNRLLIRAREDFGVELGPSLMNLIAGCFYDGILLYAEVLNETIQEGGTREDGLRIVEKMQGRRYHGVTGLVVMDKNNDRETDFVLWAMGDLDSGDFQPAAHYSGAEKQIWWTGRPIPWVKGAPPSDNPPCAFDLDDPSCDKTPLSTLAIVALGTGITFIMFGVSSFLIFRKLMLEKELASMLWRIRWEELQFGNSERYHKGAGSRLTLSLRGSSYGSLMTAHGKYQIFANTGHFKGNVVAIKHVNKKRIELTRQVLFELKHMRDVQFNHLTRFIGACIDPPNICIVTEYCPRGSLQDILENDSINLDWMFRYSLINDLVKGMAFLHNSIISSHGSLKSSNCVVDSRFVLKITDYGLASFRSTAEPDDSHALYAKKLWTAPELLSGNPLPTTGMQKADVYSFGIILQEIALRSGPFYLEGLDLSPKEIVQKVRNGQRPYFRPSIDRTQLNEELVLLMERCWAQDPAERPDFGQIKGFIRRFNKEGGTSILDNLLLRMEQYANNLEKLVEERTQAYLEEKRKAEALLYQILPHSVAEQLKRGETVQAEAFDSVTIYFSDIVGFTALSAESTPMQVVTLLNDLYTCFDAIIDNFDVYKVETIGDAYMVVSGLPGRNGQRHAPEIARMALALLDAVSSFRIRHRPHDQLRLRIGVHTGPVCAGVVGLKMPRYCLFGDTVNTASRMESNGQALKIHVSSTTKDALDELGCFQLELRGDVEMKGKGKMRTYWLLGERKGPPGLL

Cn1cc[nH]c1=S
inactive: outcome [1] | outcome [2] | Potency [3] | outcome [4] | Potency [5]

Oc1ccc(C(O)CNCCCCCCNCC(O)c2ccc(O)c(O)c2)cc1O (centres undefined)
inactive: outcome [1] | outcome [2] | Potency [3] | outcome [4] | Potency [5]

CN1CCN(C2Cc3ccccc3Sc3ccc(Cl)cc32)CC1 (centres undefined)
inactive: outcome [1] | outcome [2] | Potency [3] | outcome [4] | Potency [5] | outcome [6] | outcome [7]

O=c1[nH]c(=O)c2[nH]c(=O)[nH]c2[nH]1
inactive: activity change, negative = inhibition [1] -8.73% [at 9.06 µM] | activity change, negative = inhibition [2] -0.8% [at 9.06 µM] | Potency [3] | outcome [4] | Potency [5] | activity change, negative = inhibition [8] -8.7% [at 9.2 µM]

OCC(O)CN1CCN(c2ccccc2)CC1 (centres undefined)
inactive: outcome [1] | outcome [2] | Potency [3] | outcome [4] | Potency [5] | Potency [8]

N[C@H]1C(O)O[C@H](CO)[C@@H](O)[C@@H]1O (some centres undefined)
inactive: outcome [1] | outcome [2] | Potency [3] | outcome [4] | Potency [5] | Potency [8]

CO/N=C(\C(=O)N[C@@H]1C(=O)N2C(C(=O)O)=C(CSc3nc(=O)c(O)nn3C)CS[C@H]12)c1csc(N)n1
inactive: outcome [1] | outcome [2] | Potency [3] | outcome [4] | Potency [5] | Potency [8]

O=C(O)COc1nn(Cc2ccccc2)c2ccccc12
inactive: outcome [1] | outcome [2] | Potency [3] | outcome [4] | Potency [5] | Potency [8]

CSc1ccc2c(c1)C(N1CCN(C)CC1)Cc1ccccc1S2 (centres undefined)
inactive: outcome [1] | outcome [2] | Potency [3] | outcome [4] | Potency [5] | outcome [9] | outcome [7] | outcome [10]

CCCCCCCCCCCCCCCC(=O)NCCO
inactive: outcome [1] | outcome [2] | Potency [3] | outcome [4] | Potency [5] | outcome [9] | Potency [11] | Potency [8]

COc1ccc2c(c1)C(=O)N(CCc1ccc(S(=O)(=O)NC(=O)NC3CCCCC3)cc1)C(=O)C2(C)C
inactive: outcome [1] | outcome [2] | Potency [3] | outcome [4] | Potency [5] | Potency [8]

CCCOC(=O)c1ccccc1
inactive: outcome [1] | outcome [2] | Potency [3] | outcome [4] | Potency [5] | Potency [8]

CCN(CC)C(=O)Nc1ccc(OCC(O)CNC(C)(C)C)c(C(C)=O)c1 (centres undefined)
inactive: outcome [1] | outcome [2] | Potency [3] | outcome [4] | Potency [5] | Potency [8]

COc1cc2[nH]c(=O)[nH]c(=O)c2cc1OC
inactive: outcome [1] | outcome [2] | Potency [3] | outcome [4] | Potency [5] | Potency [8]

CC(C)(C)NCC(O)COc1ccc(NC(=O)NC2CCCCC2)cc1 (centres undefined)
inactive: outcome [1] | outcome [2] | Potency [3] | outcome [4] | Potency [5] | Potency [8]

O=C1O[C@H]([C@@H](O)CO)C(O)=C1O
inactive: outcome [1] | outcome [2] | Potency [3] | outcome [4] | Potency [5] | Potency [8]

CCCCOC(=O)c1ccc(O)cc1
inactive: outcome [1] | outcome [2] | Potency [3] | outcome [4] | Potency [5] | Potency [8]

CN1CCCCC1CCN1c2ccccc2Sc2ccc(S(C)=O)cc21 (centres undefined)
inactive: outcome [1] | outcome [2] | Potency [3] | outcome [4] | Potency [5] | Potency [8]

O=c1cc(CO)occ1O
inactive: outcome [1] | outcome [2] | Potency [3] | outcome [4] | Potency [5] | Potency [8]

C[C@@H]1C[C@H]2[C@@H]3C[C@H](F)C4=CC(=O)C=C[C@]4(C)[C@@]3(F)[C@@H](O)C[C@]2(C)[C@@]1(O)C(=O)CO
inactive: outcome [1] | outcome [2] | Potency [3] | outcome [4] | Potency [5] | Potency [8]

CN(C)CCN(Cc1ccccc1)c1ccccn1
inactive: outcome [1] | outcome [2] | Potency [3] | outcome [4] | Potency [5] | Potency [8]

Cc1c(Cl)cccc1Nc1ccccc1C(=O)O
inactive: outcome [1] | outcome [2] | Potency [3] | outcome [4] | Potency [5] | Potency [8]

C=CCn1c(=O)n([C@@H]2O[C@H](CO)[C@@H](O)[C@H]2O)c2nc(N)[nH]c(=O)c21
inactive: outcome [1] | outcome [2] | Potency [3] | outcome [4] | Potency [5] | Potency [8]

CCCCC/C(C=O)=C\c1ccccc1
inactive: outcome [1] | outcome [2] | Potency [3] | outcome [4] | Potency [5] | Potency [8]

C/C(=C(\CCOP(=O)(O)O)SC(=O)c1ccccc1)N(C=O)Cc1cnc(C)nc1N
inactive: activity change, negative = inhibition [1] 4.2% [at 4.53 µM] | activity change, negative = inhibition [2] 26.7% [at 4.53 µM] | Potency [3] | outcome [4] | Potency [5] | activity change, negative = inhibition [8] 3.35% [at 4.81 µM]

CCN(CC)CCCC(C)Nc1c2ccc(Cl)cc2nc2ccc(OC)cc12 (centres undefined)
inactive: outcome [1] | outcome [2] | Potency [3] | outcome [4] | outcome [9] | Potency [11] | Potency [8]
active: Potency [5] 6.32 µM

CC(=O)CCC(=O)O
inactive: outcome [1] | outcome [2] | Potency [3] | outcome [4] | Potency [5] | Potency [8]

C[C@@H]1CC[C@@]2(OC1)O[C@H]1C[C@H]3[C@@H]4CC[C@H]5C[C@@H](O)CC[C@]5(C)[C@H]4CC(=O)[C@]3(C)[C@H]1[C@@H]2C
inactive: activity change, negative = inhibition [1] 4.72% [at 4.53 µM] | activity change, negative = inhibition [2] -4.08% [at 4.53 µM] | Potency [3] | outcome [4] | Potency [5] | activity change, negative = inhibition [8] -2.82% [at 4.81 µM]

CCOc1nc2cccc(C(=O)O)c2n1Cc1ccc(-c2ccccc2-c2nn[nH]n2)cc1
inactive: outcome [1] | outcome [2] | Potency [3] | outcome [4] | Potency [5] | Potency [8]

— PubChem BioAssay (NCATS)
